Among the data in PubChem BioAssay (NCATS) are Potency and outcome values, retold here.

A number with no mark means an inactive call. Records with an inconclusive call do not appear. Active and inactive are the calls of the source. Calls follow the shape of the dose curve; as a rule, active = well fitted curve in the direction sought with a large enough effect; inconclusive = small, poorly fitted or top-dose-only effect, or another doubt; inactive = no such curve, though single readings can be large; an effect the other way counts as inactive or inconclusive.

Test [1] deals with Zika virus NS2B-NS3 protease (linked construct). Nature of the test: Primary screen NINDS Rhodamine qHTS for Zika virus inhibitors (AID 1347160). Also: nearly all actives have a fitted effect of over 55% in size. Also: potency is read from the fitted curve at half-maximal effect. In outline:
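Aprotinin served as in-plate control. Conditions: 25 nM linked NS2B-NS3, pH 8.0 Tris buffer, titrated compounds, 15 min preincubation and 15 min reaction with 1.5 microM Rhod110 substrate at room temperature.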

Test [2] is described as follows: HPAF-II Cancer Cell Toxicity qHTS against the NCATS CANVASS Library (AID 1347346). Also: series mostly up to about 38 µM; nearly all actives have a fitted effect of over 55% in size. In outline:
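First, HPAF-II cells are plated (1000 cells/well) and held 4 h at 37 degrees C. Next, compounds are pin-transferred as an 11-point series. After 72 h, CellTiter-Glo is added and luminescence measured.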

The nature of test [3]: OV-SAHO Cancer Cell Toxicity qHTS against the NCATS CANVASS Library (AID 1347348). Also: series mostly up to about 38 µM; nearly all actives have a fitted effect of over 55% in size. In outline: (§1)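 Following a 4 h pre-incubation of 1000 seeded cells, compounds were pinned in an 11-pnt dilution series and left for 72 h; viability then came from CellTiter-Glo.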
For orientation: qHTS replaces the single test concentration by a dilution series.

The nature of test [4]: U-118MG Cancer Cell Toxicity qHTS against the NCATS CANVASS Library (AID 1347351). The method in brief:
as §1

Test [5] in a line: COV-362 Cancer Cell Toxicity qHTS against the NCATS CANVASS Library (AID 1347352). Also: series mostly up to about 38 µM. The method in brief: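 First, 1000 cells go into each well and rest for 4 hours. Next, an 11-point dilution range is pinned in. Plates then incubate 72 hours before CellTiter-Glo addition and luminescence reading.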
A short description of test [6]: HEK293 18hr Apoptosis Induction qHTS against the NCATS CANVASS Library (AID 1347357). The method in brief:
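HEK293 cells (500 per well, DMEM with 10% FBS) were treated with natural products, incubated 18 hours at 37 degrees C, then caspase-3/7 activity was read by Caspase-Glo luminescence after 15 min at room temperature.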

The nature of test [7]: HPAF-II 12hr Apoptosis Induction qHTS against the NCATS CANVASS Library (AID 1347358). The method in brief: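 Cells plated at 500 per well are dosed with compound and incubated 12 hours at 37 degrees C. Caspase-Glo 3/7 reagent is added and, after 15 min at room temperature, luminescence proportional to caspase activity is measured.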
Test [8] in a line: HEK293 24hr Apoptosis Induction qHTS against the NCATS CANVASS Library (AID 1347359). The method in brief: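 Caspase-3/7 activation measured as luminescence from the DEVD-based Caspase-Glo reagent, 15 min at room temperature, following 24-hour compound treatment of HEK293 cells.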
Test [9] can be described thus: HPAF-II 18hr Apoptosis Induction qHTS against the NCATS CANVASS Library (AID 1347360). The method in brief: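 HPAF-II cells (500/well, DMEM + 10% FBS) were exposed to compounds for 18 hours at 37 degrees C. Caspase-3/7 activity was then read by Caspase-Glo 3/7 luminescence after 15 min at room temperature.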
Test [10] is described as follows: HEK293 12hr Apoptosis Induction qHTS against the NCATS CANVASS Library (AID 1347361). The method in brief:
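Read-out: Caspase-Glo 3/7 luminescence (DEVD substrate), 15 min RT. Preceded by 12 h compound exposure of HEK293, 500 cells/well, 11-pt qHTS titration; doxorubicin titration as control.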

For test [11], the target named is Luciferin 4-monooxygenase (Photinus pyralis) (UniProt P08659). In words: Firefly luciferase counterscreen qHTS: Assay Interference Panel against the NCATS CANVASS Library (AID 1347363). Also: series mostly up to about 57 µM. In outline:
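Luminescence inhibition readout: compounds (11-point qHTS) sat 15 min at room temperature with substrate mix (0.013 mM luciferin and ATP), then firefly luciferase was added and signal read 5 min later.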

Test [12] in a line: MCF7 Cancer Cell Toxicity qHTS against the NCATS CANVASS Library (AID 1347369). In outline:
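MCF7, 500 cells/well; cpds 11-pt qHTS; 72 hr, 37C/5% CO2; CellTiterGlo ATP luminescence.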

Test [13] is described as follows: qHTS for ATAD5 Antagonist screened against the NCATS CANVASS Library (AID 1347370). Also: nearly all actives have a fitted effect of over 65% in size. Also: potency is read from the fitted curve at half-maximal effect. The method in brief:
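Compounds (11-point) co-dosed with 10 µM 5-FUrd for 16 h at 37 °C onto HEK293T-ATAD5 luciferase reporter cells. Viability measured by CellTiter-Fluor fluorescence, then ATAD5 reporter signal by luminescence.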

Test [14] is described as follows: J3T Cancer Cell Toxicity qHTS against the NCATS CANVASS Library (AID 1347371). In outline:
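Luminescence from CellTiterGlo, reporting cellular ATP, serves as the viability measure after 72 hr compound treatment of J3T canine glioma cells seeded at 500 cells/well.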

Test [15] concerns the target Nuclear receptor subfamily 1 group I member 3 (Homo sapiens) (UniProt Q14994). Nature of the test: qHTS for Constitutive Androstane Receptor (CAR) Antagonist screened against the NCATS CANVASS Library (AID 1347372).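 Also: cells stimulated with 50 nM CITCO agonist so inhibition reflects antagonism; series mostly up to about 46 µM.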 In outline: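 Antagonist mode: compound added alongside 50 nM CITCO to HepG2-hCAR-CYP2B6 reporter cells, 24hr at 37C. Viability by CellTiter-Fluor fluorescence, then CAR-driven luciferase by ONE-Glo luminescence.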

Test [16] can be described thus: 10-beta competent E. coli microbial cell viability qHTS against the NCATS CANVASS Library (AID 1347376). Also: series mostly up to about 46 µM. The method in brief:
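Bacterial suspension diluted to 0.2 OD was dosed with compounds, 11-point series, then held overnight at 37C. BacTiter-Glo reagent was added, and after 20 min at room temperature ATP-dependent luminescence was measured.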

The nature of test [17]: qHTS for Inflammasome Signaling Inhibitors: IL-1-beta AlphaLISA screen against the NCATS CANVASS Library (AID 1347379).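 Also: human THP-1 cells primed with LPS then triggered with ATP.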 The method in brief:
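Secreted IL-1B from human THP-1 cells quantified by AlphaLISA 16 hr after compound addition (final up to 57.5 uM). A 1 hr compound pretreatment preceded inflammasome activation with 250 ng/mL LPS plus 1.25 mM ATP (final).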

A short description of test [18]: Inflammasome Signaling qHTS Counterscreen: IL-1-beta AlphaLISA counterscreen against the NCATS CANVASS Library (AID 1347381).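 Also: cell-free check with purified IL-1β in medium and no THP-1 cells; series mostly up to about 57 µM.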 The method in brief: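 Purified IL-1-beta (4 pg/well) + compound, 11-pt conc. series; acceptor beads 6 ug/mL + biotin-Ab 0.6 nM final, 1 h RT; SA-donor 24 ug/ml final, 30 min dark RT; read ex 680/em 615.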
The nature of test [19]: Cytotoxicity qHTS for assessment of Hepg2 cells membrane integrity screened against the NCATS CANVASS Library (AID 1347387). In outline:
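Cells were seeded at 2000 per well and left overnight to attach. Compounds were pin-transferred to give 0.59 nM - 46 uM in an 11-point series and incubated 5 hr at 37C. CytoTox-ONE reagent was added and, after 10 min at room temperature, fluorescence (ex 560, em 590 nm) was read.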

Test [20] in a line: Vero-766 cells viability qHTS against the NCATS CANVASS Library: Counterscreen for Zika virus inhibition assay (AID 1347394). Also: series mostly up to about 46 µM; nearly all actives have a fitted effect of over 60% in size. In outline:
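Uninfected Vero 766 (African green monkey) cells, 1000/well, attached overnight, then exposed 72 h at 37C to compounds (11-point qHTS). Viability read by CellTiter-Glo luminescence; media-only wells served as 100% inhibition.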

Sequence of Nuclear receptor subfamily 1 group I member 3 (Homo sapiens) (Q14994 whole entry, looked up): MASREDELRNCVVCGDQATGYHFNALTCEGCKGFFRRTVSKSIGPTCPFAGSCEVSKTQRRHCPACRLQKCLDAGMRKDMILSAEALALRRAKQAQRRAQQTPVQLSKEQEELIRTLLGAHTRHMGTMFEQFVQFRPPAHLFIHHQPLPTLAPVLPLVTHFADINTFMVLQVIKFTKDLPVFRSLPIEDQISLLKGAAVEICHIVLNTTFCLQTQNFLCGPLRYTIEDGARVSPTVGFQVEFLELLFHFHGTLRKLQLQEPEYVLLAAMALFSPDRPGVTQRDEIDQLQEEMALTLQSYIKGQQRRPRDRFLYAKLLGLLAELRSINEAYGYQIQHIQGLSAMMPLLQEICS
Sequence of Luciferin 4-monooxygenase (Photinus pyralis) (P08659 whole entry, looked up): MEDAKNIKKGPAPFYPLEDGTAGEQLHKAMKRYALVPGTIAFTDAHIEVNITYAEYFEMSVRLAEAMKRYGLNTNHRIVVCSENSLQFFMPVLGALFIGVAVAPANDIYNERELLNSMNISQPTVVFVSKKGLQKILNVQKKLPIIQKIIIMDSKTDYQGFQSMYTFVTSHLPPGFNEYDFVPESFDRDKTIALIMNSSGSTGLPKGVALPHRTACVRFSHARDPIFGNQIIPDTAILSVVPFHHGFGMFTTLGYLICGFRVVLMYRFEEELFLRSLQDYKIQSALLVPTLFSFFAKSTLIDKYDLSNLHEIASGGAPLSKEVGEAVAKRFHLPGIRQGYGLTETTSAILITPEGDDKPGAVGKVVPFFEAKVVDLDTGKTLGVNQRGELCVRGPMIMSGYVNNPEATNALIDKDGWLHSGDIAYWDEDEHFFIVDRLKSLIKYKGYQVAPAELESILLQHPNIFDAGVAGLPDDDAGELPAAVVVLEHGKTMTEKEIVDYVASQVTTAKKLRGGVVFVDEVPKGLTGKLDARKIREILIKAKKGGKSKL

Regarding `COc1ccc(CCCc2cc(O)c(OC)c(O)c2)c(O)c1O`, the values for the Potency in test [1] and in test [13] were 11 µM (active) and 11.7 µM (active), respectively. Also, the Potency result in [2], in test [3], in [4], in test [5], in test [6] and in test [7] was “inactive” in each case. For the same molecule, the Potency entry in [8], in test [9], in test [10], in test [11], in test [12] and in test [14] was “inactive” in each case. The Potency result in test [15], in test [17] and in test [20] was “inactive” in each case. Moreover, the outcome in test [16], in [18] and in test [19] was inactive.
On to `CC(O)/C=C/C1(O)C(C)(C)CC(O)CC1(C)O` (centres undefined), for which the Potency result in test [1], in test [2], in test [3], in [4], in [5] and in [6] was “inactive” each time. Also, the Potency result in test [7], in test [8], in test [9], in test [10], in test [11] and in [12] was “inactive” each time. The Potency entry in test [13], in test [14], in [15], in test [17] and in test [20] was “inactive” each time. Also, the result in test [16], in [18] and in [19] was inactive.
For the molecule `C/C=C/C=C/C1(O)C2C=C3C(=O)CC45C(=O)C(O)=C(C)C(=O)C4C1C1(C(=O)C(O)=C(C)C(=O)C351)C2C` (centres undefined), the Potency in test [1] is 39.2 µM (active). In addition, the Potency entry in test [2], in [3], in [4], in [5], in test [6] and in test [7] was “inactive” each time. Moreover, the Potency entry in test [8], in test [9], in test [10], in [11], in [12] and in [13] was “inactive” throughout. For the same molecule, the Potency entry in [14], in [15], in test [17] and in test [20] was “inactive” each time. Also, the molecule was called inactive in test [16], in test [18] and in [19].
As to `CC1(C)C=Cc2c(ccc3c2OC[C@@H](c2ccc(O)cc2O)C3)O1`, the Potency in [1] was 44 µM (active). The Potency result in test [2], in test [3], in [4], in test [5], in [6] and in test [7] was “inactive” throughout. In addition, the Potency result in test [8], in [9], in [10], in [12], in test [13] and in [14] was “inactive” throughout. Further, the Potency entry in test [15], in test [17] and in [20] was “inactive” throughout. Also, the call in test [16], in [18] and in [19] was inactive.
As to `C=C1/C=C\C(CCC)=C\c2csc(n2)C(C)NC(=O)C[C@@]2(CC(=O)O)CCC(=C)[C@H](C1)S2` (some centres undefined), the Potency in test [1] was 2.77 µM (active). Also, the Potency result in test [2], in test [3], in test [4], in [5], in test [6] and in [7] was “inactive” each time. Besides, the Potency result in [8], in test [9], in test [10], in test [11], in test [12] and in [13] was “inactive” throughout. The Potency entry in test [14], in test [15], in test [17] and in [20] was “inactive” throughout. Moreover, the molecule was called inactive in test [16], in test [18] and in [19].
